Reference: PubChem BioAssay AID1159580 (chemical genetic matrix, 2015)
Screen size: about 5,500 compounds; about 2,000 (36%) were called active. Another 18% or so got no clear call; they are omitted. Some of the results follow. A number with no mark means an inactive call. Cut-off read from the data, not from the text of the source: active = normalized growth mostly below about 0.91 (no sharp cut-off); inconclusive = no clear call, values can overlap the other calls; inactive = mostly above about 0.92.

Experiment: chemical genetic growth profiling, strain panel (AID 1159580);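 note: tested at 20 µM; growth read once vehicle control cultures reached saturation at 30 °C; 1 = growth at the plate median or of vehicle wells; lower values mean less growth of the strain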
Settings: growth OD

Molecule `O=C1OCCN1/N=C\c1ccc([N+](=O)[O-])o1` has a normalized growth (S. cerevisiae deletion strains, locus YJR075W, strain HOC1, active compounds read low) of 0.981, a normalized growth (S. cerevisiae deletion strains, locus YKL009W, strain mrt4, active compounds read low) of 0.915 and a normalized growth (S. cerevisiae deletion strains, locus YKL068W, active compounds read low) of 0.999. It also gave a normalized growth (S. cerevisiae deletion strains, locus YKL085W, strain MDH1 (second series), active compounds read low) of 0.99, a normalized growth (S. cerevisiae deletion strains, locus YKL085W, strain MDH1, active compounds read low) of 0.99 and a normalized growth (S. cerevisiae deletion strains, locus YKL160W, strain elf1, active compounds read low) of 0.984. It also gave a normalized growth (S. cerevisiae deletion strains, locus YKR001C, strain vps1, active compounds read low) of 0.938, a normalized growth (S. cerevisiae deletion strains, locus YKR026C, strain gcn3, active compounds read low) of 1 and a normalized growth (S. cerevisiae deletion strains, locus YKR091W, strain srl3, active compounds read low) of 0.997. For the same molecule, the normalized growth (S. cerevisiae deletion strains, locus YLL001W, strain dnm1, active compounds read low) was 0.978, the normalized growth (S. cerevisiae deletion strains, locus YLL026W, active compounds read low) was 0.988 and the normalized growth (S. cerevisiae deletion strains, locus YLL041C, strain sdh2, active compounds read low) was 1. The normalized growth (S. cerevisiae deletion strains, locus YLR027C, strain aat2, active compounds read low) was 0.955, the normalized growth (S. cerevisiae deletion strains, locus YLR039C, strain RIC1, active compounds read low) was 0.657 (active) and the normalized growth (S. cerevisiae deletion strains, locus YLR058C, strain SHM2, active compounds read low) was 0.967. It also gave a normalized growth (S. cerevisiae deletion strains, locus YLR102C, strain apc9, active compounds read low) of 0.988, a normalized growth (S. cerevisiae deletion strains, locus YLR113W, strain HOG1, active compounds read low) of 0.869 and a normalized growth (S. cerevisiae deletion strains, locus YLR221C, strain rsa3, active compounds read low) of 0.975. It also gave a normalized growth (S. cerevisiae deletion strains, locus YLR258W, strain gsy2, active compounds read low) of 0.976, a normalized growth (S. cerevisiae deletion strains, locus YLR262C, strain YPT6 (second series), active compounds read low) of 0.888 and a normalized growth (S. cerevisiae deletion strains, locus YLR262C, strain YPT6, active compounds read low) of 0.683. For the same molecule, the normalized growth (S. cerevisiae deletion strains, locus YLR268W, strain sec22, active compounds read low) was 0.831 (active), the normalized growth (S. cerevisiae deletion strains, locus YLR320W, strain mms22, active compounds read low) was 0.956 and the normalized growth (S. cerevisiae deletion strains, locus YLR330W, strain CHS5, active compounds read low) was 1. It also gave a normalized growth (S. cerevisiae deletion strains, locus YLR342W, strain FKS1 (second series), active compounds read low) of 0.943, a normalized growth (S. cerevisiae deletion strains, locus YLR342W, strain FKS1, active compounds read low) of 1 and a normalized growth (S. cerevisiae deletion strains, locus YLR357W, strain rsc2, active compounds read low) of 1.03. The normalized growth (S. cerevisiae deletion strains, locus YLR370C, strain arc18, active compounds read low) was 0.942, the normalized growth (S. cerevisiae deletion strains, locus YLR371W, strain rom2, active compounds read low) was 0.99 and the normalized growth (S. cerevisiae deletion strains, locus YLR384C, strain iki3, active compounds read low) was 1. For the same molecule, the normalized growth (S. cerevisiae deletion strains, locus YLR418C, strain cdc73, active compounds read low) was 0.847, the normalized growth (S. cerevisiae deletion strains, locus YML016C, strain PPZ1, active compounds read low) was 0.987 and the normalized growth (S. cerevisiae deletion strains, locus YML032C, strain rad52, active compounds read low) was 0.494 (active). For the same molecule, the normalized growth (S. cerevisiae deletion strains, locus YML120C, strain ndi1, active compounds read low) was 0.965, the normalized growth (S. cerevisiae deletion strains, locus YML124C, strain tub3, active compounds read low) was 1.01 and the normalized growth (S. cerevisiae deletion strains, locus YMR058W, strain fet3, active compounds read low) was 0.79 (active). For the same molecule, the normalized growth (S. cerevisiae deletion strains, locus YMR078C, strain ctf18, active compounds read low) was 0.976, the normalized growth (S. cerevisiae deletion strains, locus YMR125W, strain sto1, active compounds read low) was 0.93 and the normalized growth (S. cerevisiae deletion strains, locus YMR129W, active compounds read low) was 1. The normalized growth (S. cerevisiae deletion strains, locus YMR205C, strain PFK2, active compounds read low) was 1.02, the normalized growth (S. cerevisiae deletion strains, locus YMR223W, strain ubp8, active compounds read low) was 0.91 and the normalized growth (S. cerevisiae deletion strains, locus YMR231W, strain pep5, active compounds read low) was 0.998. For the same molecule, the normalized growth (S. cerevisiae deletion strains, locus YMR307W, strain GAS1, active compounds read low) was 0.761, the normalized growth (S. cerevisiae deletion strains, locus YNL067W, strain RPL9B, active compounds read low) was 0.97 and the normalized growth (S. cerevisiae deletion strains, locus YNL071W, strain lat1, active compounds read low) was 0.997. For the same molecule, the normalized growth (S. cerevisiae deletion strains, locus YNL128W, strain TEP1, active compounds read low) was 0.997, the normalized growth (S. cerevisiae deletion strains, locus YNL153C, strain GIM3, active compounds read low) was 0.842 (active) and the normalized growth (S. cerevisiae deletion strains, locus YNL183C, strain NPR1, active compounds read low) was 0.848. For the same molecule, the normalized growth (S. cerevisiae deletion strains, locus YNL209W, strain ssb2, active compounds read low) was 0.979, the normalized growth (S. cerevisiae deletion strains, locus YNL233W, strain BNI4, active compounds read low) was 0.987 and the normalized growth (S. cerevisiae deletion strains, locus YNL248C, strain rpa49, active compounds read low) was 0.84 (active). For the same molecule, the normalized growth (S. cerevisiae deletion strains, locus YNL250W, strain rad50, active compounds read low) was 0.713 (active), the normalized growth (S. cerevisiae deletion strains, locus YNL271C, strain bni1, active compounds read low) was 0.978 and the normalized growth (S. cerevisiae deletion strains, locus YNL298W, strain CLA4, active compounds read low) was 0.95. For the same molecule, the normalized growth (S. cerevisiae deletion strains, locus YNL307C, strain MCK1, active compounds read low) was 0.955, the normalized growth (S. cerevisiae deletion strains, locus YNL322C, strain KRE1 (second series), active compounds read low) was 0.992 and the normalized growth (S. cerevisiae deletion strains, locus YNL322C, strain KRE1, active compounds read low) was 0.999. For the same molecule, the normalized growth (S. cerevisiae deletion strains, locus YNR049C, strain mso1, active compounds read low) was 1.02, the normalized growth (S. cerevisiae deletion strains, locus YNR052C, strain pop2, active compounds read low) was 0.899 (active) and the normalized growth (S. cerevisiae deletion strains, locus YOL006C, strain TOP1, active compounds read low) was 0.891. The normalized growth (S. cerevisiae deletion strains, locus YOL012C, strain htz1) was 1.16, the normalized growth (S. cerevisiae deletion strains, locus YOL147C, strain pex11, active compounds read low) was 0.991 and the normalized growth (S. cerevisiae deletion strains, locus YOR001W, strain rrp6, active compounds read low) was 0.904. For the same molecule, the normalized growth (S. cerevisiae deletion strains, locus YOR061W, strain CKA2, active compounds read low) was 0.988, the normalized growth (S. cerevisiae deletion strains, locus YOR069W, strain VPS5, active compounds read low) was 0.992 and the normalized growth (S. cerevisiae deletion strains, locus YOR070C, strain gyp1, active compounds read low) was 1.01. It also gave a normalized growth (S. cerevisiae deletion strains, locus YOR080W, strain dia2, active compounds read low) of 0.986, a normalized growth (S. cerevisiae deletion strains, locus YOR083W, strain WHI5, active compounds read low) of 0.962 and a normalized growth (S. cerevisiae deletion strains, locus YOR106W, strain vam3, active compounds read low) of 0.938. For the same molecule, the normalized growth (S. cerevisiae deletion strains, locus YOR136W, strain idh2, active compounds read low) was 0.959, the normalized growth (S. cerevisiae deletion strains, locus YOR144C, strain elg1, active compounds read low) was 0.969 and the normalized growth (S. cerevisiae deletion strains, locus YOR184W, strain ser1, active compounds read low) was 0.862 (active). For the same molecule, the normalized growth (S. cerevisiae deletion strains, locus YOR231W, strain MKK1, active compounds read low) was 0.777 (active), the normalized growth (S. cerevisiae deletion strains, locus YOR265W, strain rbl2, active compounds read low) was 0.997 and the normalized growth (S. cerevisiae deletion strains, locus YOR270C, strain vph1, active compounds read low) was 0.92. The normalized growth (S. cerevisiae deletion strains, locus YOR290C, strain snf2, active compounds read low) was 0.912, the normalized growth (S. cerevisiae deletion strains, locus YOR316C, strain cot1, active compounds read low) was 0.999 and the normalized growth (S. cerevisiae deletion strains, locus YPL051W, strain arl3, active compounds read low) was 0.943. For the same molecule, the normalized growth (S. cerevisiae deletion strains, locus YPL055C, strain LGE1, active compounds read low) was 0.882, the normalized growth (S. cerevisiae deletion strains, locus YPL078C, strain atp4, active compounds read low) was 0.932 and the normalized growth (S. cerevisiae deletion strains, locus YPL106C, strain sse1, active compounds read low) was 0.889. It also gave a normalized growth (S. cerevisiae deletion strains, locus YPL240C, strain hsp82, active compounds read low) of 1.01, a normalized growth (S. cerevisiae deletion strains, locus YPL241C, strain CIN2, active compounds read low) of 0.988 and a normalized growth (S. cerevisiae deletion strains, locus YPL256C, strain CLN2, active compounds read low) of 0.909. For the same molecule, the normalized growth (S. cerevisiae deletion strains, locus YPR119W, strain clb2, active compounds read low) was 0.989, the normalized growth (S. cerevisiae deletion strains, locus YPR141C, strain kar3, active compounds read low) was 0.993 and the normalized growth (S. cerevisiae deletion strains, locus YPR163C, strain tif3, active compounds read low) was 0.993. The normalized growth (S. cerevisiae deletion strains, locus YPR167C, strain met16, active compounds read low) was 0.986, the normalized growth (S. cerevisiae deletion strains, strain wtn01, active compounds read low) was 0.87 (active) and the normalized growth (S. cerevisiae strains, strain wild type, active compounds read low) was 0.99.
